In the library only some 1.1% were active in any assay of this set; here they are far more common.
SARS PLpro yeast: qHTS of Yeast-based Assay for SARS-CoV PLP; S. cerevisiae expressing SARS-CoV PLpro, growth rescue; Potency, µM (series often up to 32.9 µM), for inactives: at the top dose activity, positive = growth rescue, usual class: activators; 330,000 compounds, 0.19% hits; AID 485353, 2010; calls by dose curve; further: 0% is about no effect; nearly all actives have a fitted effect of over 55% in size
AmpC inh detg: qHTS Inhibitors of AmpC Beta-Lactamase (assay with detergent); P00811; 370,000 compounds, 0.041% hits; Potency, µM (top dose mostly 114 µM), without a hit: at the highest dose activity change, negative = inhibition, usual class: inhibitors; AID 485294, 2010; AmpC hydrolysis of nitrocefin, absorbance 480 nm, 0.01% Triton;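 further: 0% = no-compound wells and -100% = no-enzyme wells; nearly all actives have a fitted effect of over 25% in size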
Target sequence (P00811 whole entry, looked up): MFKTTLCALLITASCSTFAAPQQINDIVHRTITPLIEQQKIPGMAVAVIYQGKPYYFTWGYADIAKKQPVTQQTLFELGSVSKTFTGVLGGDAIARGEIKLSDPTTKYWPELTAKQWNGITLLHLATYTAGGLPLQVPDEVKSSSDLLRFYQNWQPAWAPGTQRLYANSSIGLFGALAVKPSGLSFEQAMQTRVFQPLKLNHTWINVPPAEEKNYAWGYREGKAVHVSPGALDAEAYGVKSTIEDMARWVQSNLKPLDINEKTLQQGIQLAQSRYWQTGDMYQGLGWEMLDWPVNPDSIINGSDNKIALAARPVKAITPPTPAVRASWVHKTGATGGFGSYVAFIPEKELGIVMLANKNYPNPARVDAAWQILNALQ
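AmpC (5.3 nM in the dispensed reagent) in 20 mM phosphate pH 7.0 with 0.01% (detergent screen) or 0.0001% Triton X-100 was preincubated with compounds for 15 min at room temperature. Nitrocefin was then added from an 800 uM solution, and hydrolysis was followed at 480 nm.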
AmpC no deterg: qHTS Inhibitors of AmpC Beta-Lactamase (assay without detergent); P00811; AmpC nitrocefin hydrolysis, absorbance 480 nm, 0.0001% Triton; Potency, µM (top dose mostly 57.1 µM), inactives show at the highest dose activity change, negative = inhibition, most hits filed as inhibitors; 330,000 compounds, 0.52% hits;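 further: plate controls were no compound for no effect and no enzyme for full effect; nearly all actives have a fitted effect of over 20% in size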
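AmpC (5.3 nM in the dispensed reagent) in 20 mM phosphate pH 7.0 with 0.01% (detergent screen) or 0.0001% Triton X-100 was preincubated with compounds for 15 min at room temperature. Nitrocefin was then added from an 800 uM solution, and hydrolysis was followed at 480 nm.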
Giardia FBPA inh-1: qHTS Assay for Inhibitors of Fructose-1,6-bisphosphate Aldolase from Giardia Lamblia | AID 2451, 2010 | Potency, µM (highest dose often 59.6 µM), for inactives: at the highest dose activity, negative = inhibition, actives largely listed as inhibitors | A8B2U2 | purified Giardia FBPA | 290,000 compounds, 0.71% hits; further: on the % scale 0 is the no-effect control and ±100 the full control effect; nearly all actives have a fitted effect of over 55% in size
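40 nM FBPA preincubated 10 min at RT with compound (up to 57.5 uM final), then substrate plus GAPDH/TPI/NAD/arsenate coupling and diaphorase/resazurin added. Fluorescence read after 20 min at RT, 525/598 nm.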
Giardia growth: qHTS Assay for Inhibitors of Fructose-1,6-bisphosphate Aldolase from Giardia Lamblia: Giardia lamblia growth inhibition; shares compounds with Giardia FBPA inh-1; Giardia lamblia trophozoite growth inhibition; Potency, µM (titrated, usually from 57.5 µM), for inactives: top-dose activity change, negative = inhibition, usual class: inhibitors; 1,500 compounds, 5% hits; AID 2785, 2010;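 further: trophozoites exposed to compound for 48 h at 37 °C; on the % scale 0 is the no-effect control and ±100 the full control effect; nearly all actives have a fitted effect of over 70% in size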
Mammal cell tox: qHTS Assay for Inhibitors of Fructose-1,6-bisphosphate Aldolase from Giardia Lamblia: Mammalian cellular toxicity; AID 2786, 2010; 1,500 compounds, 4% hits; shares compounds with Giardia FBPA inh-1; mammalian cell viability counter-screen, qHTS; Potency, µM (titrated, usually from 57.5 µM), for inactives: at the top dose viability change, negative = toxicity, hits mostly inhibitors;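 further: Chinese hamster ovary cells used as mammalian cytotoxicity surrogate; viability measured as cellular ATP by luminescence; compound exposure lasted 48 h before reading; on the % scale 0 is the no-effect control and ±100 the full control effect; nearly all actives have a fitted effect of over 60% in size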
Giardia FBPA inh-2: qHTS Assay for Inhibitors of Fructose-1,6-bisphosphate Aldolase from Giardia Lamblia: Primary screen confirmation | shares compounds with Giardia FBPA inh-1 | purified Giardia aldolase enzyme activity, qHTS | Potency, µM (series often up to 57.5 µM), for inactives: at the highest dose activity change, negative = inhibition, usual class: inhibitors | 1,500 compounds, 5% hits | AID 2787, 2010; further: on the % scale 0 is the no-effect control and ±100 the full control effect; nearly all actives have a fitted effect of over 45% in size
Rabbit FBPA inh: qHTS Assay for Inhibitors of Fructose-1,6-bisphosphate Aldolase from Giardia Lamblia: Rabbit FBPA Selectivity; Rabbit muscle FBPA enzyme inhibition, selectivity counter-screen; Potency, µM (doses to about 57.5 µM), without a hit: at the top dose activity, negative = inhibition, actives largely listed as inhibitors; shares compounds with Giardia FBPA inh-1; 1,500 compounds, 4% hits; AID 2794, 2010; further: on the % scale 0 is the no-effect control and ±100 the full control effect; nearly all actives have a fitted effect of over 60% in size
Target sequence (P00883 whole entry, looked up): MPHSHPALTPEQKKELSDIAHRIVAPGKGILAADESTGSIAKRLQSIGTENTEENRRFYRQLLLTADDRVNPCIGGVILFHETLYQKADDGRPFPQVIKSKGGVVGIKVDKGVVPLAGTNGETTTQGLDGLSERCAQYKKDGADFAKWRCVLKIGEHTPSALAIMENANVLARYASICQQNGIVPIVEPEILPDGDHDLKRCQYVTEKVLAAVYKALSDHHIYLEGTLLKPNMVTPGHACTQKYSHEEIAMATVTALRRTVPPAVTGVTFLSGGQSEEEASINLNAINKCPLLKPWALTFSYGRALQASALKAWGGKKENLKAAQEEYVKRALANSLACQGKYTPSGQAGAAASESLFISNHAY
GAPDH counter: qHTS Assay for Inhibitors of Fructose-1,6-bisphosphate Aldolase from Giardia Lamblia: Coupling assay counterscreen confirmation. 1,500 compounds, 6% hits. shares compounds with Giardia FBPA inh-1. GAPDH coupling enzyme counterscreen, biochemical, qHTS. Potency, µM (series often up to 57.5 µM), inactives show top-dose activity change, negative = inhibition, most hits filed as inhibitors. AID 2795, 2010; further: on the % scale 0 is the no-effect control and ±100 the full control effect; nearly all actives have a fitted effect of over 55% in size
* marks the source's active call; other numbers are inactive results; [ ] = dose if it differs, or a comment. Unless noted, the call rests on the fitted dose curve; in most records, active means well fitted curve in the direction sought with a large enough effect; inconclusive means small, poorly fitted or top-dose-only effect, or another doubt; inactive means no such curve, though single readings can be large; an effect the other way counts as inactive or inconclusive. Potency means the concentration at half of the fitted maximal effect.

Results for CC(C)C[C@H](NC(=O)[C@H](CC(C)C)NC(=O)[C@@H](Cc1c[nH]c2ccccc12)NC(=O)[C@H](Cc1ccccc1)NC(=O)[C@@H](Cc1c[nH]c2ccccc12)NC(=O)[C@H](CCC(N)=O)NC(=O)[C@H](CCC(N)=O)NC(=O)[C@@H]1CCCN1C(=O)[C@H](CCCCN)NC(=O)[C@@H]1CCCN1C(=O)[C@H](N)CCCN=C(N)N)C(N)=O ?
Giardia FBPA inh-1: 1%

What do the screens show for `O=C(NC(=S)Nn1cnnc1)c1ccccc1Br`?
SARS PLpro yeast: 2%; AmpC inh detg: -9%; AmpC no deterg: -26%; Giardia FBPA inh-1: 11µM*; Giardia growth: inconclusive; Mammal cell tox: -3%; Giardia FBPA inh-2: 3%; Rabbit FBPA inh: 5%; GAPDH counter: 16%

How did NC(=O)c1c(NC(=O)c2ccccc2)sc2c1CCN(Cc1ccccc1)C2 do in these assays?
SARS PLpro yeast: 2%; AmpC inh detg: -7%; AmpC no deterg: -17%; Giardia FBPA inh-1: 16µM*; Giardia growth: inconclusive; Mammal cell tox: -17%; Giardia FBPA inh-2: 0%; Rabbit FBPA inh: 2%; GAPDH counter: 10%

How did NC(=O)C1CCCN1C(=O)C(Cc1cnc[nH]1)NC(=O)C1CCC(=O)N1 (configuration not stated) do in these assays?
Giardia FBPA inh-1: -13%

What do the screens show for `CN(CC(=O)Nc1ccccc1Br)Cc1nc2ccccc2c(=O)[nH]1`?
SARS PLpro yeast: 0%; AmpC inh detg: -18%; AmpC no deterg: -9%; Giardia FBPA inh-1: 20µM*; Giardia growth: -2%[10.4 µM]; Mammal cell tox: -16%; Giardia FBPA inh-2: 0%; Rabbit FBPA inh: -7%; GAPDH counter: inconclusive

What do the screens show for `C=CCNC(=S)Nc1ccccc1-c1nnc2n1CCCCC2`?
SARS PLpro yeast: -1%; AmpC inh detg: -9%; AmpC no deterg: -4%; Giardia FBPA inh-1: 13µM*; Giardia growth: 10%[10.4 µM]; Mammal cell tox: -2%; Giardia FBPA inh-2: 1%; Rabbit FBPA inh: 4%; GAPDH counter: 19%

What do the screens show for `COc1ccc(-c2ccnc3cc(C(=O)O)nn23)cc1`?
SARS PLpro yeast: 2%; AmpC inh detg: -3%; AmpC no deterg: -10%; Giardia FBPA inh-1: 18µM*; Giardia growth: 47%; Mammal cell tox: 23%; Giardia FBPA inh-2: 4%; Rabbit FBPA inh: 0%; GAPDH counter: 7%

Results for COc1ccc(OC)c(C2CC(=O)N3CN(c4cccc(Cl)c4)CSC3=C2C#N)c1 (configuration not stated) ?
SARS PLpro yeast: 2%; AmpC inh detg: inconclusive; AmpC no deterg: -45%; Giardia FBPA inh-1: 3.5µM*; Giardia growth: 21%; Mammal cell tox: 5%; Giardia FBPA inh-2: -17%; Rabbit FBPA inh: -24%; GAPDH counter: -19%

What do the screens show for `CSCC[C@H](NC(=O)[C@H](CCC(N)=O)NC(=O)[C@H](CCCCN)NC(=O)[C@H](CCCNC(=N)N)NC(=O)[C@H](Cc1ccc(O)cc1)NC(=O)[C@H](CCCNC(=N)N)NC(=O)[C@H](CO)NC(=O)[C@H](Cc1ccc(O)cc1)NC(=O)[C@H](CO)NC(=O)[C@H](CC(=O)O)NC(=O)[C@@H](NC(=O)[C@@H](N)Cc1ccccc1)[C@@H](C)O)C(=O)N[C@@H](C)C(=O)N[C@H](C(=O)N[C@@H](CCCCN)C(=O)N[C@@H](CCCCN)C(=O)N[C@@H](Cc1ccc(O)cc1)C(=O)N[C@@H](CC(C)C)C(=O)N[C@@H](C)C(=O)N[C@@H](C)C(=O)N[C@H](C(=O)N[C@@H](CC(C)C)C(=O)NCC(=O)N[C@@H](CCCCN)C(=O)N[C@@H](CCCNC(=N)N)C(=O)N[C@@H](Cc1ccc(O)cc1)C(=O)N[C@@H](CCCCN)C(=O)N[C@@H](CCC(N)=O)C(=O)N[C@@H](CCCNC(=N)N)C(=O)N[C@H](C(=O)N[C@@H](CCCCN)C(=O)N[C@@H](CC(N)=O)C(=O)N[C@@H](CCCCN)C(N)=O)C(C)C)C(C)C)C(C)C`?
Giardia FBPA inh-1: 4%

What do the screens show for `CCCN1CCC(=O)N(C(CSc2ccc(Br)cc2)CC(C)C)CC1` (configuration not stated)?
Giardia FBPA inh-1: 6%

Results for C=C(C(=O)OCC)C(=O)c1ccccc1 ?
Giardia FBPA inh-1: 0%

How did CC(=O)N1CCc2c(sc3c2c(=O)n(-c2ccccc2)c(=O)n3CC(=O)NCC2CCCO2)C1 (configuration not stated) do in these assays?
SARS PLpro yeast: -4%; AmpC inh detg: -7%; AmpC no deterg: -7%; Giardia FBPA inh-1: 10µM*; Giardia growth: -4%[38.3 µM]; Mammal cell tox: -13%; Giardia FBPA inh-2: -27%; Rabbit FBPA inh: -15%; GAPDH counter: -9%

How did O=S(=O)(Nc1ccc(Cl)cc1)c1ccc(N2CCOCC2)c(NC(=S)NCCN2CCOCC2)c1 do in these assays?
SARS PLpro yeast: -2%; AmpC inh detg: -11%; AmpC no deterg: 41%; Giardia FBPA inh-1: 5µM*; Giardia growth: -1%[38.3 µM]; Mammal cell tox: 3%; Giardia FBPA inh-2: inconclusive; Rabbit FBPA inh: 40µM*; GAPDH counter: 40µM*

How did O=c1cnnc(N/N=C/c2ccccn2)[nH]1 do in these assays?
SARS PLpro yeast: inconclusive; AmpC inh detg: -1%; AmpC no deterg: -12%; Giardia FBPA inh-1: 0.79µM*; Giardia growth: 2%[38.3 µM]; Mammal cell tox: inconclusive; Giardia FBPA inh-2: 4%; Rabbit FBPA inh: -5%; GAPDH counter: -16%

Results for Cn1ncc(Br)c1C(=O)N/N=C/c1cccc(OC2CSC2)c1 ?
SARS PLpro yeast: 11%; AmpC inh detg: 11%; AmpC no deterg: 2%; Giardia FBPA inh-1: inconclusive; Giardia growth: -1%[38.3 µM]; Mammal cell tox: -6%; Giardia FBPA inh-2: 32µM*; Rabbit FBPA inh: 35µM*; GAPDH counter: 35µM*

What do the screens show for `CC1Cc2cc(/C=C3/SC(=S)NC3=O)ccc2O1` (configuration not stated)?
SARS PLpro yeast: -3%; AmpC inh detg: 0%; AmpC no deterg: -36%; Giardia FBPA inh-1: 23%

How did COc1ccc(CN(C)S(=O)(=O)c2nnc(NC(=O)c3ccc(C)cc3)s2)cc1OC do in these assays?
SARS PLpro yeast: 16%; AmpC inh detg: -12%; AmpC no deterg: 1%; Giardia FBPA inh-1: 25µM*; Giardia growth: -14%; Mammal cell tox: -5%; Giardia FBPA inh-2: inconclusive; Rabbit FBPA inh: inconclusive; GAPDH counter: 20µM*

What do the screens show for `NC(=O)c1c(NC(=O)c2c(F)cccc2F)sc2c1CCN(Cc1ccccc1)C2`?
SARS PLpro yeast: 1%; AmpC inh detg: -14%; AmpC no deterg: 7%; Giardia FBPA inh-1: inconclusive

What do the screens show for `Cc1ccc(NC(=S)NCC2CCCO2)cc1C` (configuration not stated)?
SARS PLpro yeast: -5%; AmpC inh detg: -4%; AmpC no deterg: -26%; Giardia FBPA inh-1: -8%
